Sampled rows, rich in hits. Any-hit rate of the full collection: about 4.8%.
ssDAF-12 act: S. stercoralis DAF-12 nuclear receptor activators, primary screen, cell-based, luminescence, HEK293, GRIP1 co-expression, lit1-tk-luc; activation, % at 6.8 µM; 370,000 tested, 1% active; HEK293 ssDAF-12/GRIP1 lit1-tk-luc reporter; % of 3 µM dafachronic acid response; Nuclear hormone receptor DAF-12 (Strongyloides stercoralis);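 active means activation above the mean over all tested compounds plus 3 SD, cut at about 0.9% in these data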;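 further: 0% = DMSO-only wells and 100% = 3 µM delta7-dafachronic acid wells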
hgDAF-12 ag: H. glycines DAF-12 receptor agonists, primary screen, cell-based, luminescence, HEK293, GAL4 fusion, UAS-luciferase; Nuclear hormone receptor DAF-12 (Heterodera glycines), GAL4 fusion; HEK293 GAL4-hgDAF12 UAS-luciferase reporter, agonist luminescence; normalized to butyrate control; activation, % at 6.8 µM; 370,000 tested, 1.8% active; AID 687014, 2013;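 active means activation above a cutoff set at the mean of all screened compounds plus 3 SD, cut at about 10% in these data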;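 further: 0% = DMSO wells and 100% = sodium butyrate wells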
DAX1 inh-1: DAX1 (NR0B1) inhibitors on StAR promoter, primary screen, cell-based, luminescence, SF-1 (NR5A1), full-length DAX-1; HEK293T StAR-luciferase reporter, SF-1/DAX-1 repression relief; inhibition, % at 6.8 µM; 370,000 tested, 1.1% active;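 active means inhibition above the mean over all tested compounds plus 3 SD, cut at about 3.6% in these data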;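 further: 0% = DAX-1 cells with DMSO and 100% = cells lacking DAX-1 with DMSO; higher inhibition means more luminescence from relief of DAX-1 repression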
DAX1 inh-2: DAX1 (NR0B1) inhibitors, primary screen, cell-based, HEK293, Gal4-DAX1, luciferase luminescence. HEK293 Gal4-DAX1 luciferase reporter. inhibition, % at 6.75 µM. 340,000 tested, 0.99% active. AID 504766, 2011;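 active means inhibition above the mean over all tested compounds plus 3 SD, cut at about 4.2% in these data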;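 further: 0% = DAX1-transfected cells with DMSO and 100% = empty-vector control cells with DMSO; inhibition shows as a rise in luminescence from relieved DAX1 repression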
Target sequence (P51843 207-470 limits assumed): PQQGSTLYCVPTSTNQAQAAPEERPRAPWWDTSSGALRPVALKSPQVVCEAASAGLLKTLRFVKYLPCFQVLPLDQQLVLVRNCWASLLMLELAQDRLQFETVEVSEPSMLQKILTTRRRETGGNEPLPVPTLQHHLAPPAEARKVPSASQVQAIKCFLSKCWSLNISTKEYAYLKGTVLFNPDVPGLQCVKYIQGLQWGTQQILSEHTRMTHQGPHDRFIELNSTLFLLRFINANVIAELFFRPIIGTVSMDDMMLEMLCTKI
hcDAF-12 act: H. contortus DAF-12 nuclear receptor activators, primary screen, cell-based, luminescence, HEK293, lit1-tk-luc reporter | HEK293 hcDAF-12 lit1-tk-luc reporter; 0% DMSO, 100% Δ7-dafachronic acid | activation, % at 6.8 µM | 370,000 tested, 1.4% active;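 active means activation above the mean of all tested compounds plus 3 SD, cut at about 5.5% in these data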;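 further: 100% = response to 3 µM Δ7-dafachronic acid high control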
SMARCA2 activ: SMARCA2 (BRM) function activators, primary screen, cell-based, luminescence, high throughput. activation, % at 9.1 µM. MG213 cells, MMTV-luciferase reporter, dexamethasone, overnight. AID 652017, 2013. 370,000 tested, 1% active; in the data active means activation above about 7.8%;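 further: 0% = vehicle wells and 100% = reference activator wells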
SMARCA2 act conf: SMARCA2 (BRM) function activators, confirmation, cell-based, luminescence, triplicate. shares compounds with SMARCA2 activ. MG213 cells, MMTV-luciferase with dexamethasone, overnight; MG213 cells expressing E1A, Rb sequestered; DMSO wells 0%, reference activator 100%. activation, % at 9.1 µM. 3,500 tested, 30% active;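 active means activation above its plate's cutoff, the mean activation of tested wells plus 3 SD, cut at about 7.9% in these data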
GAL4-VP16 Luc: GAL4-VP16 luciferase reporter activation, counter-screen for SMARCA2 (BRM) activator project, cell-based, pG5luc, luminescence, high throughput. shares compounds with SMARCA2 activ. HEK293 GAL4-VP16 pG5luc reporter; scaled: DMSO wells 0%, SAHA wells 100%. 3,500 tested, 41% active. activation, % at 9.1 µM. AID 686939, 2013;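 active means activation above the solvent-only control well mean plus 3 SD, averaged across control plates, cut at about 5.2% in these data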
LXR ag: LXR agonists, Gal4 luciferase reporter, confirmation, counter-screen for hcDAF-12 agonist project, cell-based, luminescence, HEK293, H. contortus campaign; shares compounds with hcDAF-12 act; HEK293 Gal4-LXR tk-luc reporter, 24 h; normalized: DMSO 0%, positive control 100%; 3,400 tested, under 10 active; activation, % at 6.8 µM;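 active means mean percent activation of the reporter above a cutoff set as the average over tested compounds plus their standard deviation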
hcDAF12 ag: H. contortus DAF-12 receptor agonists, confirmation, cell-based, luminescence, HEK293, lit1-tk-luc, triplicate. shares compounds with hcDAF-12 act. activation, % at 6.8 µM. HEK293 hcDAF-12 lit1-tk-luc reporter; % of Δ7-dafachronic acid response. 3,400 tested, 61% active;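 active means mean activation across triplicate tests above the threshold derived from the earlier primary screen, cut at about 5.5% in these data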;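 further: 0% = DMSO only wells and 100% = 3 µM Δ7-dafachronic acid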
Starred values were filed as active, the others as inactive; · = not tested or not shown.

SMILES	ssDAF-12 act	hgDAF-12 ag	DAX1 inh-1	DAX1 inh-2	hcDAF-12 act	SMARCA2 activ	SMARCA2 act conf	GAL4-VP16 Luc	LXR ag	hcDAF12 ag
Cc1ccc(Cn2cc(CN3[C@@H](CC(C)C)COc4cccc(F)c4S3(=O)=O)nn2)cc1	-1	2	-1	·	-2	0	·	·	·	·
CCOC(=O)c1ccc(/C=C2/C=C(c3ccccc3)N(c3ccc(Cl)c(C(=O)O)c3)C2=O)cc1	-1	0	0	0	8.4*	12*	-2	-1	0	-3
CC1=Nc2ccccc2N=C(NC(=O)CN2CCN(c3ccccc3)CC2)C1c1ccccc1 (configuration not stated)	-1	-1	0	0	-1	2	·	·	·	·
N#C/C(=C(/O)c1ccc(F)cc1)c1nc2ccccc2s1	0	11*	1	2	7.2*	8.8*	-3	8.9*	0	2
Cc1cc(-c2ccc(Br)s2)nc(-n2cccc2)n1	-1	9	1	0	0	12*	-5	4	·	·
O=C(CCc1ccccc1)Nc1ccccc1[N+](=O)[O-]	-1	8	2	3	0	8.2*	15*	5.3*	·	·
CCOC(=O)c1sc(=NC(=O)c2cccs2)n(C)c1C	2.5*	17*	3	1	7.8*	12*	8	14*	2	23*
Cc1csc(NC(=O)CCCc2cccs2)n1	-2	2	1	1	-2	2	·	·	·	·
COc1ccc2cc3c(N)c(C(=O)N4CCCC4)sc3nc2c1	-1	4	0	·	-1	0	·	·	·	·
O=C(NC1CCCCN(Cc2cccc(Cl)c2)C1=O)c1ccc(-c2ccccc2)cc1 (configuration not stated)	-2	4	-4	·	0	-5	·	·	·	·
CCCCOc1ccc(C(=O)NC2CCCCN(CC)C2=O)cc1 (configuration not stated)	-1	7	0	·	-1	-2	·	·	·	·
O=C(OCc1cn(Cc2ccc(F)cc2F)nn1)N1CCCC1	-1	-2	0	·	-1	0	·	·	·	·
Oc1ccc2ccccc2c1C=Nn1c(-c2n[nH]c3c2CCC3)n[nH]c1=S	0	6	-1	·	0	-5	·	·	·	·
O=C(Nc1ccsc1C(=O)O)c1ccc(Cl)cc1	3.0*	10	2	2	9.1*	8.7*	10*	8.7*	1	12*
CC(=O)N1CCN(c2ccc(NC(=O)c3ccccc3Cl)cc2)CC1	-1	3	0	0	0	0	·	·	·	·
O=C1Nc2ccccc2/C1=C/c1cnc(-c2ccccc2)[nH]1	1.2*	5	1	4.7*	9.7*	18*	13*	11*	1	9.8*
O=C(Nc1ccc(NC(=O)c2cc3ccccc3o2)cc1)c1ccco1	-2	-2	0	-1	-3	0	·	·	·	·
Nc1ccn([C@@H]2O[C@H](C(=O)N[C@H](Cc3ccccc3)C(=O)Nc3ccc4scnc4c3)[C@@H](O)[C@H]2O)c(=O)n1	0	3	-1	·	0	-6	·	·	·	·
CCCC/C=C1/[C@@H](CC)N(Cc2ccc(OC)cc2OC)C2=N[C@H](c3ccccc3)CC(=O)N21	-2	-3	·	·	0	·	·	·	·	·
N/C(CS(=O)(=O)c1ccccn1)=N\OC(=O)c1ccccc1Cl	0	8	1	·	7.3*	11*	3	8.0*	1	4
O=C(N/N=C/c1cc2ccccc2[nH]1)c1ccccc1Cl	0	6	0	2	6.6*	8.2*	-2	0	0	4
O=C(/C=C/Nc1ccc(F)cc1)c1cccs1	1.7*	12*	4.5*	0	11*	8.8*	11*	14*	2	18*
Cc1ccc(S(=O)(=O)N2CCOCC2)cc1C(=O)NCc1cccnc1	-1	-1	0	0	-3	10*	0	1	·	·
O=S1(=O)c2ccc(N3CC[C@H](O)C3)cc2OCCCN1C1CC1	-1	0	-1	·	-2	-1	·	·	·	·
Cc1csc(-c2coc3cc(O)cc(C)c3c2=O)n1	1.6*	10	1	3	13*	9.0*	15*	7.5*	1	11*
SMILES	ssDAF-12 act	hgDAF-12 ag	DAX1 inh-1	DAX1 inh-2	hcDAF-12 act	SMARCA2 activ	SMARCA2 act conf	GAL4-VP16 Luc	LXR ag	hcDAF12 ag
C#CCNC(=O)C[C@H]1C[C@@]2(C(=O)OC)C(=C[C@H](C(C)C)O[C@@H]2C2CC2)N(CCc2ccc(OC)c(OC)c2)C1=O	-1	-3	-1	·	-2	0	·	·	·	·
C[C@@H]1CN([C@@H](C)CO)C(=O)CCCn2cc(nn2)CO[C@H]1CN(C)C(=O)Cc1ccccc1	-1	-1	0	·	0	-5	·	·	·	·
CC(=O)Nc1cccc(C(=O)N/N=C/c2cccc(C)n2)c1	-1	2	0	0	1	11*	-5	-1	·	·
CC(=O)Nc1ccc(NC(=O)C2C3CCC(C3)C2C(=O)O)cc1 (configuration not stated)	0	2	0	1	2	3	·	·	·	·
CCOC(=O)Cn1nc(NC(=O)c2ccc(C(=O)OC)cc2)cc1C	-1	0	0	-1	0	11*	9.4*	2	·	·
CC(=O)c1ccc(S(=O)(=O)NCC2CCN(C(=O)C(=O)c3cc4ccccc4o3)CC2)cc1	-1	0	-1	·	2	-5	·	·	·	·
CC(=O)c1c(C)nc(-c2ccc(Cl)cc2)nc1N	1.6*	10	3	2	15*	10*	3	11*	1	7.3*

Screening results as filed in PubChem BioAssay.
